# PRMT1 inh: blocks human protein arginine methyltransferase 1; Q99873; recombinant PRMT1, activity-based probe fluorescence polarization; inhibition, % at 2.79 µM; 370,000 tested, 1.3% active; AID 652257;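 active = inhibition above about 21% made by adding two undisclosed values, limit read from the data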
# Target sequence (Q99873 whole entry, looked up): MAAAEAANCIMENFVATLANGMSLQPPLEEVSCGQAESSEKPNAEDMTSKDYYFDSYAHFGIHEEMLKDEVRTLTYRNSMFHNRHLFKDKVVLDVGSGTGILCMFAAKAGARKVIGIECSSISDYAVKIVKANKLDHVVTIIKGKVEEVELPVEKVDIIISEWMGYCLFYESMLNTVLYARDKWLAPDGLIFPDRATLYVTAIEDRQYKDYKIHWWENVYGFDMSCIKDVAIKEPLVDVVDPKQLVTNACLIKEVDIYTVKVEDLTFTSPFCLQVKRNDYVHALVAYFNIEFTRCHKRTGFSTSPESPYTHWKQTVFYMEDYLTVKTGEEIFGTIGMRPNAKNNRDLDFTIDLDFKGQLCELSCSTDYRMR
# UHRF1 MBD2 ctr: human UHRF1 methylated DNA binding inhibitors; Q96T88; UHRF1 binding to methylated oligo, TR-FRET; inhibition, % at 4.4 µM; 370,000 tested, 0.75% active; AID 687016; in the data active = inhibition above about 21%;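 note: UHRF1 SRA domain binding a hemimethylated CpG hairpin DNA probe; 0% = median of test compound wells and 100% = reference inhibitor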
# MBD2 DNA inh: MBD2-methylated oligo binding inhibition; Q9UBB5; TR-FRET, MBD2 binding to methylated oligonucleotide; inhibition, % at 4.4 µM; 370,000 tested, 0.31% active; AID 686964; in the data active = inhibition above about 13%
# LEDGF integ inh: blocks HIV-1 LEDGF/p75-dependent DNA integration; TR-FRET IN-LEDGF/p75 DNA integration, Eu/Cy5; inhibition, % at 3.7 µM; 370,000 tested, 0.64% active;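 active = inhibition above the screen-wide mean plus 3 SD, cut at about 13% in these data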;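 note: signal is the Cy5 over europium emission ratio at 671 and 618 nm; 0% = plate median of compound wells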
# IN multimer act: HIV-1 integrase multimerization activation, counter-screen | shares compounds with LEDGF integ inh | TR-FRET HIV-1 integrase multimerization, biochemical | 2,000 tested, 17% active | activation, % at 7.7 µM; in the data active = activation above about 8.9%
# TR-FRET interf: optically interferes with TR-FRET readout in LEDGF counter-screen | shares compounds with LEDGF integ inh | TR-FRET optical interference counterscreen, HIV-1 IN multimerization | inhibition, % at 7.7 µM | 2,000 tested, under 10 active | AID 1053135;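 active = inhibition above the mean over all tested compounds plus 3 SD, which no compound reached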;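 note: 0% = integrase with antibodies and DMSO and 100% = antibodies without integrase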
# IN-LEDGF confirm: LEDGF/p75-dependent HIV-1 integration inhibition, confirmation; shares compounds with LEDGF integ inh; TR-FRET LEDGF/p75-dependent HIV-1 integration, biochemical; inhibition, % at 3.7 µM; 2,000 tested, 36% active; AID 1053136; in the data active = inhibition above about 14%
# Starred values were filed as active, the others as inactive; . = no result given. Sampled rows, rich in hits. Any-hit rate of the full collection: about 2.5%.
SMILES,PRMT1 inh,UHRF1 MBD2 ctr,MBD2 DNA inh,LEDGF integ inh,IN multimer act,TR-FRET interf,IN-LEDGF confirm
N#C/C(=C/c1cccn1-c1cccc(C(=O)O)c1)c1ccc(Cl)cc1,7,3,-2,0,.,.,.
CCOC(=O)C1CCN(C(=O)COC(=O)c2c(C)c(CC)nc3ccccc23)CC1,-2,-3,3,0,.,.,.
CCOC(=O)c1c(C)[nH]c(C(=O)COC(=O)c2ccco2)c1C,-3,2,-6,5,.,.,.
Cc1ccc(CONC(=O)c2cccc([N+](=O)[O-])c2)cc1,2,-1,1,-2,.,.,.
CC1(C)CC(N=C2C([N+](=O)[O-])=CC=C3C2=NC2(CCCCC2)N3O)CC(C)(C)N1,0,-16,-17,26*,6,-29,3
COc1ccc(-n2c(SCC(=O)Nc3ccccc3)nc(O)cc2=O)cc1,5,0,6,53*,0,-1,-3
COc1ccc2nc(NCCNC(=S)NCCCN3CCOCC3)c(C#N)cc2c1,-2,0,-5,35*,1,-4,-7
CC(=O)c1ccc(OCc2nnn(CC(=O)NS(=O)(=O)Cc3ccccc3)c2-c2ccccc2)cc1,0,0,-1,2,.,.,.
O=C(c1ccccc1)c1ccc2nc(-c3ccco3)c(-c3ccco3)nc2c1,34*,-4,-3,18*,2,-6,35*
CCOC(=O)N1Cc2cc3ccccc3nc2C1,-3,-6,-2,6,.,.,.
OCCOCCOc1ccc(-c2nn[nH]n2)cc1,1,24*,-1,17*,-1,4,-8
CCOc1ccc(NC(=O)CSc2nc3cc(C(=O)NCC4CCCO4)ccc3c(=O)n2CC2CCCO2)cc1 (configuration not stated),-3,-2,-3,-1,.,.,.
COc1ccc(N2C(=O)CSC2c2cccc(F)c2)cc1 (configuration not stated),-3,13,3,29*,1,-7,-9
O=C(O)c1ccc(N=Nc2c(O)[nH]c3ccc(Br)cc23)cc1,-2,2,0,7,.,.,.
O=C(NCCOCCNC(=O)OCc1ccccc1)OCc1ccccc1,3,3,2,-11,.,.,.
COc1ccc(NC(=O)C(OC(=O)c2cnccn2)c2ccccc2)cc1Cl (configuration not stated),-5,-2,0,1,.,.,.
Nc1cccc(C(=O)c2ccccc2C(=O)O)c1,0,-2,-3,2,.,.,.
Cc1nnc(N/N=C/c2c(Cl)cccc2Cl)n1N,3,6,-2,35*,0,2,-10
CCOC(=O)c1c2ccc(OCC(=O)N/N=C/c3ccc(Cl)cc3)cc2n2ccccc12,11,10,10,14*,-2,12,6
CS(=O)(=O)N(CC(=O)N1CCN(c2cccc(Cl)c2)CC1)c1cccc(F)c1,-1,-2,0,24*,0,-1,-6
CCOC(=O)/C=C/C(=O)Nc1ccccc1-c1ccccc1NC(=O)/C=C/C(=O)OCC,0,-2,0,56*,0,-1,-9
O=C(CNC(=O)c1sc2ccccc2c1Cl)NCc1ccccc1,4,-1,3,-21,.,.,.
O=C(c1ccco1)N1N=C(c2ccco2)CC1c1ccc(Cl)cc1Cl (configuration not stated),11,1,6,-4,.,.,.
CCOc1cc(N2CCOCC2)c(OCC)cc1NC(=O)CSc1ncccc1C(=O)O,1,2,-8,29*,2,-9,3
CCN(CC)c1ccc(C=Nc2ccc(N(C)C)cc2)c(O)c1,25*,11,-6,34*,13*,-45,4
SMILES,PRMT1 inh,UHRF1 MBD2 ctr,MBD2 DNA inh,LEDGF integ inh,IN multimer act,TR-FRET interf,IN-LEDGF confirm
O=C(C[C@H]1C[C@H](C(=O)N2CCOCC2)[C@@]2(CCC3CCCC3)c3[nH]c4cc(-c5ccco5)ccc4c3CCN2C1=O)NCCc1ccccn1,7,1,-2,5,.,.,.
NC(=O)C1(c2ccccc2)CCC(=O)N1c1ccccc1 (configuration not stated),5,3,3,35*,1,-4,-1
Cc1cc(C(=O)OCC(=O)NC2CCS(=O)(=O)C2)c2ccccc2n1 (configuration not stated),-1,-2,0,1,.,.,.
Cc1ccnc(NS(=O)(=O)c2ccc(NC(=O)c3ccccc3F)cc2)n1,0,4,-6,25*,1,-2,-3
N#Cc1nc(-c2cccc(Cl)c2)oc1N1CCC(C(N)=O)CC1,3,1,6,26*,0,-1,1
COC(=O)c1cc(OC)c(OC)cc1NC(=S)N1CCCC(CO)C1 (configuration not stated),-1,-2,1,-5,.,.,.
O=C1CC(N2CCN(c3ccccn3)CC2)C(=O)N1c1ccc(F)cc1 (configuration not stated),2,-1,-3,-4,.,.,.
CC(=O)NS(=O)(=O)c1cccnc1Nc1cccc(Cl)c1C,3,1,1,-5,.,.,.
CCCCCCCCCSc1n[nH]c(N)n1,0,0,-5,46*,-1,2,-4
COc1ccc(CNC(=O)c2sc(=O)n(Cc3cc(Cl)ccc3OC)c2C)cc1,4,1,1,-2,.,.,.
COc1cc(NS(=O)(=O)c2ccc(NC(=S)NC(=O)/C=C/c3ccco3)cc2)ncn1,19,45*,7,23*,8,-27,37*
Oc1c(Br)cc(Cl)cc1C=Nc1ccc(N2CCOCC2)cc1,8,2,-4,19*,2,-8,25*
COC(=O)C[C@H]1C[C@H]2c3cc(NC(=O)Cc4ccncc4)ccc3O[C@H]2[C@@H](CO)O1,-3,-5,-7,14*,0,0,-5
CCCNC(=O)C1(C)CCCN(C(=O)c2cc(C)nn2C(C)(C)C)C1 (configuration not stated),4,0,6,28*,-4,18,0
COC(=O)[C@]12CCCCC=C1N(Cc1cccc3ccccc13)C(=O)[C@H](CC(=O)N1CCC(c3ccccc3)CC1)C2,1,-1,-3,2,.,.,.
O=C(O)c1cc(-c2ccco2)[nH]n1,14,12,3,15*,2,-10,4
Cn1c(=O)c2ccccc2n(Cc2ccccc2F)c1=O,-1,-2,1,2,.,.,.
CCc1ccc(OCCNC(=O)c2ccccc2SCc2ccccc2)cc1,0,-2,-5,-3,.,.,.
COc1ccc(OC)c(CNC(=O)CCNC(=O)Cn2ccc3ccccc3c2=O)c1,-2,3,-2,47*,-1,4,3
COC(=O)C1=C(C)N(CCCC(=O)O)C(=O)NC1c1cc2c(cc1[N+](=O)[O-])OCO2 (configuration not stated),27*,14,2,27*,26*,-94,48*
